Bioassay records: PubChem, National Center for Advancing Translational Sciences (NCATS)
PI5P4K alpha inh – qHTS for Inhibitors of phosphatidylinositol 5-phosphate 4-kinase (PI5P4K); Phosphatidylinositol 5-phosphate 4-kinase type-2 alpha (Homo sapiens), P48426; PI5P4Kalpha enzyme, ADP-Glo luminescence, 60 min; stronger effect = lower value; max response, %; hit rate 1.2% among 330,000; AID 652105, 2013; active means max response of -50% or lower; inconclusive means between -30% and -50%; inactive means -30% or higher; further: value at the top dose of about 77 µM; on the % scale 0 is the no-effect control and ±100 the full control effect
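Compounds were pin-transferred onto PI5P4Kalpha and substrate in HEPES pH 7.4 buffer with EGTA, CHAPS and 5% DMSO. ATP (5 microM final) started the reaction, which ran 60 minutes at room temperature before ADP-Glo detection.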
WRN helicase inh-1 – qHTS for Inhibitors of WRN Helicase; Bifunctional 3'-5' exonuclease/ATP-dependent helicase WRN (Homo sapiens), Q14191; WRN helicase unwinding, fluorescent forked duplex, kinetic; Potency, µM (doses to about 114 µM), inactives show at the top dose activity change, negative = inhibition, most hits filed as inhibitors; hit rate 0.46% among 360,000; further: potency means the concentration at half of the fitted maximal effect; on the % scale 0 is the no-effect control and ±100 the full control effect; nearly all actives have a fitted effect of over 55% in size
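WRN at 20 nM final preincubated with compound 15 min at room temperature; reaction started with 100 nM fluorophore/quencher forked duplex oligonucleotide and 2 mM ATP final. Unwinding followed kinetically by red fluorescence (ex 525, em 598 nm).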
Pol iota inh – qHTS for Inhibitors of Polymerase Iota; DNA polymerase iota (Homo sapiens), Q9UNA4; Pol iota fluorescent replication assay, 10 min; Potency, µM (series often up to 115 µM), for inactives: top-dose activity, negative = inhibition, usual class: inhibitors; hit rate 1% among 390,000; AID 588590, 2011; further: potency means the concentration at half of the fitted maximal effect
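Pol iota at 10 nM preincubated 15 min with compounds at room temperature; reaction started with fluorescent substrate, 50 nM final. Fluorescence read kinetically at 0 and 10 min; buffer-only wells as negative control.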
Pol eta inh – qHTS for Inhibitors of Polymerase Eta; Potency, µM (series often up to 114 µM), for the others: at the top dose activity change, negative = inhibition, hits mostly inhibitors; recombinant Pol eta, fluorescent DNA replication assay; hit rate 1.2% among 390,000; further: potency means the concentration at half of the fitted maximal effect; on the % scale 0 is the no-effect control and ±100 the full control effect
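Pol eta (10 nM) was preincubated with compounds for 15 min at room temperature, after which fluorescent replication substrate (50 nM final) was added to start the reaction. Fluorescence was read kinetically at 0 and 10 min.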
Pol kappa inh – qHTS for Inhibitors of Polymerase Kappa; DNA polymerase kappa (Homo sapiens), Q9UBT6; purified Pol kappa, fluorescent DNA synthesis assay, 10 min; Potency, µM (series often up to 107 µM), without a hit: top-dose activity, negative = inhibition, actives largely listed as inhibitors; hit rate 0.53% among 400,000; AID 588579, 2011; further: potency means the concentration at half of the fitted maximal effect; on the % scale 0 is the no-effect control and ±100 the full control effect
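Kinetic fluorescence screen: compound preincubated 15 min RT with 10 nM enzyme; 50 nM substrate (final) initiates; reads at 0/10 min.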
POLB inh – qHTS Assay for Inhibitors of DNA Polymerase Beta | hit rate 1.3% among 340,000 | Potency, µM (series often up to 114 µM), for the others: top-dose activity change, negative = inhibition, usual class: inhibitors | Pol beta primer extension/strand displacement, fluorescence kinetic | P06746 | AID 485314, 2010; further: potency means the concentration at half of the fitted maximal effect; on the % scale 0 is the no-effect control and ±100 the full control effect
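Preincubation: enzyme (10 nM) with compound, 15 min, RT. Reaction: substrate added to 50 nM final. Reads: 0 and 10 min. Analysis: normalized, Hill fit.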
WRN helicase inh-2 – qHTS for Inhibitors of WRN Helicase: Confirmatory Assay for Cherry-picked Compounds. shares compounds with WRN helicase inh-1. WRN helicase DNA unwinding, fluorescence kinetic. Potency, µM (series often up to 57.1 µM), for the others: at the top dose activity, negative = inhibition, hits mostly inhibitors. hit rate 63% among 610; further: potency means the concentration at half of the fitted maximal effect; nearly all actives have a fitted effect of over 65% in size
TO displacement – qHTS for Inhibitors of WRN Helicase: Thiazole Orange DNA Binding Counterscreen; shares compounds with WRN helicase inh-1; thiazole orange DNA binding displacement, fluorescence; Potency, µM (highest dose often 57.1 µM), without a hit: at the top dose activity change, negative = inhibition, most hits filed as inhibitors; hit rate 10% among 610; AID 720499, 2013;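 further: drop in dye fluorescence marks compound binding to DNA; potency means the concentration at half of the fitted maximal effect; on the % scale 0 is the no-effect control and ±100 the full control effect; nearly all actives have a fitted effect of over 60% in size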
BLM counter – qHTS for Inhibitors of WRN Helicase: BLM Helicase Counterscreen for WRN Inhibitors. shares compounds with WRN helicase inh-1. AID 720503, 2013. hit rate 60% among 610. Recombinant BLM helicase DNA unwinding, red fluorescence. Potency, µM (titrated, usually from 57.1 µM), without a hit: at the highest dose activity change, negative = inhibition, usual class: inhibitors; further: potency means the concentration at half of the fitted maximal effect; nearly all actives have a fitted effect of over 60% in size
Target sequence (P54132 whole entry, looked up): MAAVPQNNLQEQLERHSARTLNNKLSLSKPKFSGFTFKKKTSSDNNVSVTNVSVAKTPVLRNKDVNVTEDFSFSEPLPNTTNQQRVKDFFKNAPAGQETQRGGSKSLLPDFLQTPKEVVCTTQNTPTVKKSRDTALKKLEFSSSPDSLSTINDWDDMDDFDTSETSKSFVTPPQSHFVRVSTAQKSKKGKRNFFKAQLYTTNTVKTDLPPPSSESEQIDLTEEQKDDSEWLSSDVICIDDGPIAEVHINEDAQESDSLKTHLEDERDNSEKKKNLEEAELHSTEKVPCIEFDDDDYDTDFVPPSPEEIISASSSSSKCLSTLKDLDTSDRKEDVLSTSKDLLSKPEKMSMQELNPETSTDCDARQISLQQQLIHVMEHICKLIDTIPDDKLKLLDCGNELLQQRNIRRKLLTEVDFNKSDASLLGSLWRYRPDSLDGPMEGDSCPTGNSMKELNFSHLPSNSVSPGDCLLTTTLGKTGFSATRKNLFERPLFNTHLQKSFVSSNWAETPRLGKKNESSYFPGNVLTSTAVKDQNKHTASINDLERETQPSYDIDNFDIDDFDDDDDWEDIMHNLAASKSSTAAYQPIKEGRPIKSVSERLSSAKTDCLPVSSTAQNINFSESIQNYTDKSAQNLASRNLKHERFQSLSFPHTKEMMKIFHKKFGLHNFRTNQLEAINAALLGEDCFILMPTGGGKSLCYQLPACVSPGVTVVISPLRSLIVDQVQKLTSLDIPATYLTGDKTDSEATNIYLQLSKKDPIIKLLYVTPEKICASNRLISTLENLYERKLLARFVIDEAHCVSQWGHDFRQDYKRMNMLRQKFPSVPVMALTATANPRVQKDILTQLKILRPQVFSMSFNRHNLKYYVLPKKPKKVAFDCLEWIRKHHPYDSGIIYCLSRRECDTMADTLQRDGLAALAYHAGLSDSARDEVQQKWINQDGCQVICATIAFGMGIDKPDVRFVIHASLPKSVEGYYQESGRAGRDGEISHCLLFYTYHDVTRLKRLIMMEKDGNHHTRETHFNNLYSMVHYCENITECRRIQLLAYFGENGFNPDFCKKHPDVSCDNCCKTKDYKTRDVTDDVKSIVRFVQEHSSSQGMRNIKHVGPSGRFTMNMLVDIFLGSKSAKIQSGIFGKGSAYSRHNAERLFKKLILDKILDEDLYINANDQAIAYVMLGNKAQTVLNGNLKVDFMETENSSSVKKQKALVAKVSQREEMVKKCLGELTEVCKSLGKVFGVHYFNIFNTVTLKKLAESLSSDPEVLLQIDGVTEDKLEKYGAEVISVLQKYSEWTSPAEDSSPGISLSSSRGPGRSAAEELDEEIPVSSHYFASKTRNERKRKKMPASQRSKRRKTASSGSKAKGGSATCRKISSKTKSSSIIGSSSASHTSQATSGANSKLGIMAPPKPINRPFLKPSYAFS
ADP-Glo interf – qHTS for Inhibitors of PI5P4K: ADP-Glo counter assay. Potency, µM (highest dose often 76.9 µM), for inactives: at the top dose activity change, negative = inhibition, usual class: inhibitors. 1,100 tested, under 10 active. AID 743285, 2014. ADP-Glo detection counter-screen, luciferase luminescence, no enzyme. shares compounds with PI5P4K alpha inh
* hit, by the source's call; i = inactive; ? = inconclusive; . = no result shown; [ ] = dose if it differs, or a comment. In the library only some 2.8% were active in any assay of this set; here they are far more common. Unless noted, the call rests on the fitted dose curve; in most records, active means well fitted curve in the direction sought with a large enough effect; inconclusive means small, poorly fitted or top-dose-only effect, or another doubt; inactive means no such curve, though single readings can be large; an effect the other way counts as inactive or inconclusive.

SMILES | PI5P4K alpha inh | WRN helicase inh-1 | Pol iota inh | Pol eta inh | Pol kappa inh | POLB inh | WRN helicase inh-2 | TO displacement | BLM counter | others
COc1cc(OC)c(-c2nn3c(-c4cc(C)[nH]n4)nnc3s2)cc1OC | . | . | 0.7% | . | -3.9% | . | . | . | .
CC(NC(=O)COC(=O)/C=C/c1ccc([N+](=O)[O-])cc1)c1ccccc1 (stereo not drawn) | 15.6 | ? | 89.1µM* | -34.6% | ? | 29.2% | -2.6% | -3.9% | -7.3%
Cc1cc(C)nc(SCC(=O)Nc2ccccc2[N+](=O)[O-])n1 | . | -5.1% | 14.2% | -0.3% | -9.4% | 22.6% | . | . | .
COC(=O)CCCC1=CC2=CC(=O)C(C)(OC(=O)c3cccs3)C(=O)C2=CN1C1CCCC1 (stereo not drawn) | 0.4 | -8.2%[57.1 µM] | ? | 1.3% | -8.1% | 6.4% | . | . | .
COc1ccc(CN(C#N)c2nc(SC)nc(N(C)C)n2)cc1 | 14.4 | 100µM* | 89.1µM* | ? | ? | 1.9% | -6.9% | -9.0% | -9.1%
COc1cc(/C=C2\SC(=S)N(N(C)c3ccccc3)C2=O)ccc1O | 0.9 | ? | ? | -11.1% | -16.8% | ? | 13.6µM* | ? | 15.2µM*
O=C1C(=Cc2cn(-c3ccccc3)nc2-c2ccc(OCc3ccccc3)cc2)SC(=S)N1CCS(=O)(=O)O | -65.1* | 25.1µM* | . | . | . | . | 10.8µM* | -29.1% | 6.81µM*
CC[n+]1c(/C=C/C=C/N(C(C)=O)c2ccccc2)sc2ccccc21 | ? | 50.1µM* | ? | ? | -7.9% | -7.8% | 24.1µM* | i | -15.5%
COCCN1C(=O)/C(=C/c2ccc(OCc3ccc(C(=O)O)cc3)c(OC)c2)SC1=Nc1ccccc1 | -1.8 | ? | 4.8% | 28.2µM* | -3.2% | 50.1µM* | 27.1µM* | ? | 27.1µM*
Oc1cc2c(cc1C(c1ccc(Br)cc1)N1CCCC1)OCO2 (stereo not drawn) | -102.3* | 44.7µM* | ? | -21.0% | -0.9% | 7.1% | ? | -11.0% | ?
COc1ccccc1-[n+]1c(C)cc(/C=C2\Sc3ccccc3N2C)cc1C | -10.1 | ? | -11.5% | ? | ? | ? | . | . | .
COc1cc(/C=N/NC(=O)c2ccc3c(c2)OCCO3)c(Br)c(Br)c1O | -28.8 | ? | ? | ? | 89.1µM* | ? | ? | -24.2% | ?
C#CCOCCOCCOCCNc1nc(N2CCN(C(=O)Cn3cc(CCCN=C(N)N)nn3)CC2)nc(N2CCN(C(=O)[C@H](CCCCN)n3cc(CCCC)nn3)CC2)n1 | 0.4 | 2.8% | ? | -1.9% | -23.0% | . | . | . | .
CC1NC(=O)c2cccnc2-n2c1nc1cc(F)ccc1c2=O (stereo not drawn) | 2.9 | 6.8% | . | -1.8% | . | . | . | . | .
O=C1Nc2c(Cl)cccc2C1=O | -3.1 | -2.9% | . | . | . | . | . | . | .
Cc1ccc(-n2nc(C)c3c(C(F)(F)F)cc(-c4cccnc4)nc32)cc1C | . | . | 32.9% | -10.5% | -7.1% | 10.6% | . | . | .
Oc1c(C(c2ccccc2)N2CCOCC2)ccc2ccccc12 (stereo not drawn) | -71.3* | 28.2µM* | 97.3% | -4.4% | -7.2% | . | ? | -19.8% | -24.0% | ADP-Glo interf=-5.8%
CCc1sc(C(C2C(=O)CC(C)(C)CC2=O)C2C(=O)CC(C)(C)CC2=O)cc1[N+](=O)[O-] | ? | 31.6µM* | ? | ? | -11.6% | ? | 21.5µM* | 19.2µM* | 21.5µM*
c1ccc(CNc2nc(NCC3CC3)nc3cc(-c4ccccc4)sc23)cc1 | . | -11.2% | . | . | . | . | . | . | . | ADP-Glo interf=-6.8%
O=S1(=O)CCOC[C@H](c2ccccc2)N1Cc1ccc(F)cc1 | . | . | 32.0% | . | -15.7% | . | . | . | .
C[C@@H]1NC(=O)N[C@@H]1CCCCCC(=O)O | 0.0 | ? | 29.8% | ? | 2.4% | . | ? | -1.1% | ?
COc1cccc(OCC(=O)O)c1 | -3.9 | -10.2% | 86.4% | -7.1% | -9.8% | -13.6% | . | . | .
COc1cc(/C=C2/SC(=S)N(Cc3ccccc3)C2=O)cc(Cl)c1O | ? | -128.1% | -19.4% | ? | -16.6% | 39.8µM* | 1.52µM* | ? | 2.71µM*
CC(=O)N1CCOc2ccc(S(=O)(=O)N3CCN(c4cc(C)ccc4C)CC3)cc21 | -0.6 | -2.2% | -12.4% | -14.4% | -9.6% | 22.3% | . | . | .
Cc1cc2oc3ccc(NCCCN4CCOCC4)cc3c(=O)c2cc1C | -0.7 | -3.1% | 3.9% | -6.3% | -1.0% | . | . | . | .
SMILES | PI5P4K alpha inh | WRN helicase inh-1 | Pol iota inh | Pol eta inh | Pol kappa inh | POLB inh | WRN helicase inh-2 | TO displacement | BLM counter | others
COc1cc(/C=C2/SC(=S)N(CC(=O)O)C2=O)ccc1OC(=O)c1cccs1 | -14.7 | ? | ? | ? | -17.1% | -13.1% | ? | -13.1% | -16.6%
Cc1ccc(-c2nc3n(n2)Cc2ccccc2-3)cc1 | -20.2 | ? | ? | -5.7% | -7.7% | ? | . | . | .
COc1cc(Cl)c(NS(=O)(=O)c2ccc(-c3ccc(=O)[nH]n3)o2)c(OC)c1 | -3.0 | 1.0% | 23.0% | -3.9% | -18.9% | -2.1% | . | . | .
CCOc1ccc(-c2nn(-c3ccccc3)cc2/C=C2\SC(=S)N(Cc3ccco3)C2=O)cc1 | 5.3 | -2.2% | 4.5% | -1.0% | -5.7% | 5.0% | . | . | .
O=C(Cc1cc(=O)[nH][nH]1)N/N=C/c1ccccc1Cl | -16.3 | -21.9% | -9.6% | -4.3% | -19.6% | 17.1% | . | . | .
CCc1ccccc1OCC(=O)Nc1ccc(S(N)(=O)=O)cc1 | . | 7.8% | -4.9% | 8.7% | -5.6% | -1.1% | . | . | .
Cc1ccc(NC(=O)c2cc(-c3cccs3)nc3ccccc23)nc1 | 4.6 | -11.3% | -18.3% | -16.4% | -3.5% | ? | . | . | .
